Hit rate of the full screen: of about 2,200 compounds, about 480 (22%) were called active. A selection follows. Entries with a potency or affinity are not part of this list. A number with no mark means an inactive call. No rule for the calls is given here.
assay: S. Typhimurium GFP fluorescence modified counterscreen for PhoP regulon inhibitor project dose response (AID 1981); settings: 4 h; series mostly up to 150 µM; inhibition: at the top concentration;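 also: 0% = induced DMSO wells and 100% = uninduced wells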

SMILES | inhibition
c1ccc2c(c1)ncn2CCCCOc1ccc2c(c1)CCC2 | 5.38%
Cc1ncoc1C(=O)Nc1cccc(Cl)c1 | -2.48%
CC1N(C)c2cc(NC(=O)c3ccco3)ccc2C1(C)C (stereo not given) | 7.13%
CSc1cccc(NC(=O)c2ccco2)c1 | 0.75%
O=C(Nc1ccc2c(c1)oc1ccccc12)N1CCOCC1 | -1.29%
O=C(NCC(=O)N(c1cccnc1)C(C(=O)NCc1ccco1)c1ccccc1)c1ccco1 (stereo not given) | 3.62%
CC(=O)c1c(C)n([O-])c2cc(F)c(F)cc2[n+]1=O | 3.8%
Cc1c(C(=O)Nc2cccc(Cl)c2)c2ccccn2c1CCc1ccncc1 | 0.01%
CCOc1ccc(-c2nnc(SCc3nnc(-c4ccccc4)o3)n2-c2ccccc2F)cc1 | -12.2%
CCC(CC)NC(=O)COC(=O)c1ccc(OCC(=O)Nc2ccccc2OC)c(OC)c1 | 7.06%
Cc1nn(-c2ccccc2)c(C)c1C(=O)OC/C(O)=C(\C#N)c1nc2ccccc2[nH]1 | 2.85%
COC(=O)c1sc2nc(CSc3nc4ccc(C)cc4[nH]3)[nH]c(=O)c2c1C | -22.2%
CCOCC(=O)Nc1ccc(F)c(F)c1 | -1.81%
Nc1nc(N)nc(-c2ccccc2)n1 | 0.22%
O=C(Nc1cccc(Cl)c1)Nc1ccc2c(c1)OCO2 | 17.6%
CC(C)(C)c1ccc(NC(=O)COC(=O)c2ccc([N+](=O)[O-])s2)cc1 | -1.36%
O=C(NCCCc1ccccc1)Nc1cccc(Cl)c1 | 11.9%
N/C(=N/OC(=O)c1ccccc1Cl)c1ncc([N+](=O)[O-])s1 | 7.99%
CCOC(=O)Nc1ccc(C)cc1C | -8.78%
CCOC(=O)c1sc(-c2ccc(C(F)(F)F)cc2)nc1O | 0.14%
O=C(NNc1c2ccccc2nc2ccccc12)c1ccccc1O | 6.64%
CC(C)c1ccc(NC(=O)N(CCc2nc3ccccc3[nH]2)C2CCCC2)cc1 | -4.79%
Cc1ccc(CNC(=O)Nc2cccs2)cc1 | 0.25%

SMILES | inhibition
CCCc1cc(C(=O)NNC(=S)NC(C)c2ccccc2)cs1 (stereo not given) | -11.8%
Cc1noc(C)c1CSc1nc2ccccc2nc1NS(=O)(=O)c1ccc(Cl)cc1 | 11%
COc1ccc(C(=O)NC(=S)NCc2ccc(-c3nc4ccccc4o3)cc2)cc1OC | -4.99%
O=C(O)CC(NC(=S)NCc1ccccc1)C(=O)O (stereo not given) | -4.62%
Cc1cc(Nc2ccc(Cl)cc2)nc(N)n1 | 20.8%
O=S(=O)(c1ccc(NC(=S)Nc2ccc3c(c2)OCO3)cc1)N1CCOCC1 | -16.1%
CC(C(=O)NC1CCS(=O)(=O)C1)N1C(=O)/C(=C/c2ccc(Cl)cc2)SC1=S (stereo not given) | -14.2%
O=S1(=O)C=CC(Nc2cccc(Cl)c2)C1 (stereo not given) | -0.09%
CC1=C(C(=O)OCC2CCCO2)C(c2cccc(C(F)(F)F)c2)C2=C(CC(c3ccco3)CC2=O)N1 (stereo not given) | -9.9%
CN(CCNS(=O)(=O)c1ccc2c(c1)oc(=O)n2C)Cc1ccccc1 | -17.6%
COc1ccc(-c2cnn3c(N)c(S(=O)(=O)C(C)(C)C)cnc23)cc1 | 6.45%
O=C(N/N=C/c1ccc(Cl)cc1Cl)c1cccc(F)c1 | -13.2%
C/C(=C\C(=O)c1cccnc1)Nc1ccc(O)cc1 | -26.2%
O=C(N/N=C/C1C(c2ccccc2)C1(Cl)Cl)c1cccc(Cl)c1 (stereo not given) | 14.5%
N/C(=N\OC(=O)COc1ccc(Cl)cc1)c1cccnc1 | 4.11%
N/C(=N\OC(=O)Cc1ccc(Cl)cc1)c1cccnc1 | 16.3%
CC(=O)Nc1ccc(OC(=O)c2cccnc2)cc1 | -26.3%
O=C(N/N=C/C1CC=CCC1)c1ccc(Cl)cc1O (stereo not given) | 33.9%
N#CC(CC(=O)c1ccc(F)cc1)c1ccc2c(c1)OCO2 (stereo not given) | -2.1%
C/C(=N\NC(=S)Nc1ccc(F)cc1)c1ccc2c(c1)OCCO2 | -25.7%
C(=N\c1nc2ccccc2n1CCN1CCCCC1)/c1cccs1 | 2.07%
Cc1cccc(C(=O)Nc2nnc(Cc3c[nH]c4ccccc34)s2)c1 | 17.4%
CC1CN(C(=O)CCc2ccccc2)C(C)CN1C(=O)CCc1ccccc1 (stereo not given) | -14.4%

SMILES | inhibition
Cc1cccc(OCCSCc2nc3ccccc3[nH]2)c1 | -3.83%
Cc1ccc(Cn2cnc3ccccc32)cc1 | -14.9%
Cc1ccc(-c2nnc(SCC(=O)N3CCCc4ccccc43)n2N)cc1 | -4.51%
Clc1ccc(-c2cnc3n2CCC3)cc1 | 20.7%
O=[N+]([O-])c1ccc(N2CCN(CCOc3nonc3-c3ccccc3)CC2)c(Cl)c1 | -17.7%
Cc1occc1C(=O)n1cnc2ccccc21 | -9.62%
Nc1c(-c2ccccc2Cl)cnn1-c1cccc([N+](=O)[O-])c1 | -11.9%
C=C(C)C1Cc2cc3ccc(=O)oc3cc2O1 (stereo not given) | -12.2%
CCOC(=O)C1=C(C)N(CCO)C(=O)NC1c1cccc(O)c1 (stereo not given) | -4.28%
O=c1c2ccccc2nnn1Cc1ccccn1 | -6.94%
Cc1cc(C)c(C#N)c(SCC(O)CS(=O)(=O)Cc2ccccc2)n1 (stereo not given) | -3.65%
C/C(=N\NC(=O)C1CC1c1ccccc1)c1cccc([N+](=O)[O-])c1 (stereo not given) | 3.97%
Cc1ccc(N=Nc2ccc(O)c(/C=N\NC(=O)c3ccc(N)cc3)c2)cc1C | 4.29%
Cc1cc(/C=N/NC(=O)c2cccc([N+](=O)[O-])c2)c(C)n1-c1ccc(Cl)cc1Cl | 11%
Cc1cc(C(=O)N/N=C/c2cc(Br)cc(Br)c2OC(=O)c2ccccc2)n[nH]1 | -12.9%
Nc1nnc(CC(=O)N/N=C\c2cc([N+](=O)[O-])ccc2O)s1 | 11.5%
Cc1ccc2cccc(Oc3ncnc4scc(-c5ccccc5)c34)c2n1 | -10.1%
CN(C)c1ccnc(-n2cccc2/C=N/OCc2ccccc2)c1C#N | -15.6%
COc1ccc(OC)c(NC(=O)c2cc3c(Cl)nc4ccccc4c3s2)c1 | 0.23%
Cc1ccc(C)c(C(=O)NCc2ccncc2)c1 | -9.64%
COc1ccc(CN=C2Nc3ccccc3CS2)cc1 | 1.48%
O=c1c2cc(Br)ccc2nc(-c2ccccc2)n1O | 21.9%
CN1CCCC(OC(=O)c2ccc(Cl)cc2)C1 (stereo not given) | 5.48%

SMILES | inhibition
NC(=S)c1cc2ccc(O)cc2oc1=O | 18.9%
OCCCNc1nc(-c2ccc(Cl)cc2)nnc1-c1ccc(Br)cc1 | -7.67%
CCn1c(CNC(=O)COc2ccc(C(C)C)cc2)nnc1SCC(=O)Nc1ccccc1 | -1.91%
FC(F)(F)c1cc(C(F)(F)F)c2ccc(Oc3ccccc3)nc2n1 | 1.91%
Cc1cc(C)c2c(c1)NC(=O)C2(O)CC(=O)c1cccs1 (stereo not given) | 7%
CC(C)(C)NC(=O)CSc1nnc(-c2ccncc2)o1 | 2.59%
COc1ccccc1/C=C1\CCCC2=C1Nc1nnnn1C2c1ccccc1OC (stereo not given) | 13%
O=[N+]([O-])c1ccc(NCCCNS(=O)(=O)c2ccccc2)c(Cl)c1 | -2.82%
COC(=O)c1sccc1NC(=O)CSc1ccccc1NS(=O)(=O)c1ccc(Cl)cc1 | -3.4%
CCC(C)C(NC(=O)OCc1ccccc1)C(=O)OCN1C(=O)c2ccccc2C1=O (stereo not given) | 5.7%
c1ccc(-c2ncnc3nc4n(c23)CCC4)cc1 | -1.03%
CCn1nnc(-c2ccccc2NC(=O)c2ccc(-n3cnnn3)cc2)n1 | -0.33%
Cc1cc(-c2csc(N)n2)c(C)n1C | -7.84%
COc1cc(NC(=O)Nc2cccc(Cl)c2)c(OC)cc1NC(=O)CN1CCCCC1 | 4.21%
CN(C)CCNc1nc(-c2ccccc2)nnc1C(F)(F)F | -13.8%
Cc1cc(NCCN2CCOCC2)n2ncc(-c3ccccc3)c2n1 | 2.32%
COc1cc(C2SCC(=O)N2c2nnc(C34CC5CC(CC(C5)C3)C4)s2)cc(OC)c1OC (stereo not given) | -15.5%
N#CCC1c2ccccc2CCN1C(=O)Nc1ccc(Cl)cc1 (stereo not given) | 5.37%
CC1(C)CC(=O)C=C(Nc2ccc(Br)cn2)C1 | -15.5%
COCCNC(=O)CSCc1c(F)cccc1Cl | -7.74%
Cc1ccc(C(=O)Oc2cccc(NC(=O)c3cccs3)c2)cc1S(=O)(=O)N1CCOCC1 | -13%
NC(=O)c1ccccc1N=Cc1ccccn1 | -4.7%
Cc1cc(C)cc(NC(=O)CSc2nc3c(c(=O)[nH]2)CN(Cc2ccc(F)cc2)CC3)c1 | -13.9%

SMILES | inhibition
COC(=O)C1(O)CC(C(C)C)=NN1C(=O)c1ccc(Cl)cc1 (stereo not given) | -1.95%
Cc1cccc(CN(C)C)c1OC(=O)N(C)C | -0.78%
Cc1ccc(/C=C2\SC(=S)N(Cc3ccccc3)C2=O)o1 | 2.23%
COc1ccc(NC2=Nc3cccc4cccc2c34)cc1 | 4.87%
Oc1cccc2ccc[n+](CC(O)Cn3c4ccccc4c4ccccc43)c12 (stereo not given) | 1.86%
O=C(CSc1ncnc2ccccc12)Nc1cc(S(=O)(=O)N2CCCCC2)ccc1Cl | -3.66%
COc1ccc(NS(=O)(=O)c2cc(C)ccc2NC(=O)c2cc(C)oc2C)cc1 | -2.27%
COc1ccc(C)cc1C(=O)CCC(=O)Nc1ccccc1N1CCOCC1 | 6.84%
CCCOc1ccc(C(=O)CCC(=O)OCC(=O)N2CC(=O)Nc3ccccc32)cc1 | 16.2%
O=C(CN1CCC(NC(=O)c2cccc(F)c2)CC1)NCc1ccccc1F | -13.7%
CCCOc1ccc(C(=O)N2CCCC2C(=O)O)cc1 (stereo not given) | 16.7%
CCn1cc(C(=O)NCc2ccncc2)c(=O)c2cc(F)c(N3CCN(C(=O)c4ccco4)CC3)cc21 | -5.18%
O=C(Nc1nc(-c2ccncc2)cs1)C1c2ccccc2Oc2ccccc21 | 34.1%
O=C1c2[nH]nc(-c3ccccc3O)c2C(c2ccc(F)cc2)N1Cc1ccco1 (stereo not given) | -28.4%
CCCCNC(=O)OC1CCS(=O)(=O)C1 (stereo not given) | 3.96%
COC(=O)c1ccccc1NC(=O)NCc1ccc2c(c1)OCO2 | -10.6%
O=C(CN1CCCCCC1)Nc1cccc(Br)c1 | -1.83%
C=CCSc1nnc(-c2ccc(Cl)cc2Cl)o1 | -8.96%
CCCCCOc1ccc(NC(=O)C(=O)NCCC2=CCCCC2)cc1 | -0.5%
Cc1ccc(OCC(=O)N2CCN(S(=O)(=O)c3ccccc3)CC2)c([N+](=O)[O-])n1 | -21.7%
Cc1nc(CC(=O)c2ccc(O)cc2O)cs1 | -4.6%
CCc1c(C)c2cc(Cl)c(O)c(CN3CCCCC3)c2oc1=O | 6.99%
Cc1onc(-c2c(F)cccc2Cl)c1C(=O)Nc1cccc(Cn2cccn2)c1 | 5.52%

From PubChem BioAssay AID1981 (Southern Research Specialized Biocontainment Screening …, 2009)
